Assay outcomes as filed in PubChem.
Hits are enriched below; roughly 6.3% of the tested compounds scored in any of these assays.
TIM10 inh = TIM10 yeast growth inhibition; S. cerevisiae TIM10 strain growth, BacTiter-Glo luminescence, 24 h; inhibition, % at 10 µM; 330,000 tested, 1.4% active;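 active means inhibition of 40% or more at the single tested concentration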;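 further: wild-type TIM10 isogenic control strain grown at permissive 25 °C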
tim23-1 inh = tim23-1 yeast growth inhibition; S. cerevisiae tim23-1 growth, BacTiter-Glo luminescence, 24 h; inhibition, % at 20 µM; 330,000 tested, 1.3% active; AID 463212;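 active means growth inhibition of the mutant yeast at or above 50%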;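 further: temperature-sensitive mutant grown at 25 °C; plate controls were DMSO-treated mutant yeast for no effect and medium wells lacking yeast for full effect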
Mdm2-MdmX inh = human Mdm2/MdmX binding inhibition | O15151+Q00987 | SaOS-2 split-luciferase Mdm2/MdmX complementation, luminescence | inhibition, % at 8 µM | 330,000 tested, 3% active;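 active means inhibition of at least 50% at 8 µM in the primary screen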
MPTP block = blocks calcium-induced mitochondrial swelling; isolated mouse mitochondria, Ca2+ swelling absorbance, 30 min; inhibition, % at 10 µM; 360,000 tested, 1.4% active;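 active means inhibition of 50% or more, scaled per plate between neutral and stimulator controls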;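 further: 0% = DMSO wells given calcium and 100% = 1 mM EGTA wells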
tim10-1 inh = growth inhibitors of tim10-1 mutant yeast | 330,000 tested, 2.2% active | S. cerevisiae tim10-1 ts strain growth, BacTiter-Glo, 24 h | inhibition, % at 20 µM;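 active means inhibition of at least 40%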;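 further: mutant grown at 25 °C; 0% = DMSO wells with yeast and 100% = wells holding no yeast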
tim23-1 confirm = confirmation of tim23-1 mutant yeast growth inhibitors; shares compounds with tim23-1 inh; S. cerevisiae tim23-1 growth, BacTiter-Glo luminescence, 24 h; inhibition, % at 20 µM; 4,400 tested, 83% active; AID 463218;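 active means inhibition above about 39% in either of two replicate wells at 20 µM, limit read from the data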;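 further: temperature-sensitive tim23-1 mutant grown at 25 °C; 0% = DMSO wells with yeast and 100% = medium wells without yeast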
The depositor's hits bear a star.

`COC(=O)C1=C(Nc2ccccc2NS(=O)(=O)c2ccc(C(F)(F)F)cc2Cl)CSC1` gave TIM10 inh 33.9, tim23-1 inh 53.6*, Mdm2-MdmX inh 8.6, MPTP block 39.6, tim10-1 inh 37.7 and tim23-1 confirm 52.2*.
`CCCCn1c(N)c(N(CCC(C)C)C(=O)c2ccc3c(c2)OCCO3)c(=O)[nH]c1=O` gave TIM10 inh 21.5, tim23-1 inh 58.7*, Mdm2-MdmX inh -5.2, MPTP block -2.7, tim10-1 inh 30.2 and tim23-1 confirm 55.6*.
Screening C[C@@H]1CN([C@@H](C)CO)S(=O)(=O)c2ccc(Br)cc2O[C@H]1CN(C)C(=O)Cc1cccnc1 returned MPTP block 0.4.
Screening Cc1ccc(S(=O)(=O)N2[C@H](CC(=O)c3ccc(Cl)c(Cl)c3)OC[C@@H]2C)cc1 returned MPTP block -0.4.
For CC(C)(C)Cc1c(-c2ccc(Br)cc2)nc2ccc(Br)cn12 the results were MPTP block 2.3.
`C/C=C/c1ccc(OCCOc2cc(C=O)ccc2OC)c(OC)c1` gave TIM10 inh 29.5, tim23-1 inh 57.5*, Mdm2-MdmX inh -67.5, MPTP block 2.8, tim10-1 inh 5.3 and tim23-1 confirm 67.0*.
For Nc1nc(-c2ccccc2)c(-c2ccccc2)s1 the results were TIM10 inh 10.8, tim23-1 inh 21.8, Mdm2-MdmX inh 1.6, MPTP block -2.0 and tim10-1 inh -8.2.
For Oc1c(Br)cc(Br)c(/C=N/n2c(-c3ccccc3)n[nH]c2=S)c1Br the results were TIM10 inh 21.0, tim23-1 inh 55.8*, Mdm2-MdmX inh 23.1, MPTP block 2.5, tim10-1 inh 28.8 and tim23-1 confirm 50.9*.
Screening O=C(CSc1cccc[n+]1[O-])c1cc(Cl)ccc1Cl returned TIM10 inh 6.8, tim23-1 inh 59.3*, Mdm2-MdmX inh 2.5, MPTP block 0.1, tim10-1 inh 9.8 and tim23-1 confirm 76.8*.
COc1ccc([C@H]2CC(=O)C[C@@H](CCn3cc(C)nn3)O2)cc1 was read as MPTP block 2.1.
O=C(N/N=C/c1ccc2cccnc2c1)c1ccco1 was read as TIM10 inh 26.8, tim23-1 inh 59.3*, Mdm2-MdmX inh -77.6, MPTP block -0.2, tim10-1 inh 18.6 and tim23-1 confirm 63.8*.
For Cc1cc([N+](=O)[O-])cc(/C=N/n2c(C)nc3ccccc3c2=O)c1O the results were TIM10 inh 7.5, tim23-1 inh 79.1*, Mdm2-MdmX inh 13.9, MPTP block 28.1, tim10-1 inh 11.0 and tim23-1 confirm 65.8*.
Screening CCN(CCCNC(=O)CCc1nc(-c2ccc(C)cc2)no1)c1cccc(C)c1 returned TIM10 inh 29.1, tim23-1 inh 52.1*, Mdm2-MdmX inh 2.0, MPTP block 0.0, tim10-1 inh 30.9 and tim23-1 confirm 42.5*.
For O=C(NC(=S)NCc1ccccc1)c1ccc(Br)o1 the results were TIM10 inh 9.4, tim23-1 inh 61.4*, Mdm2-MdmX inh 1.8, MPTP block -1.6, tim10-1 inh 29.2 and tim23-1 confirm 26.1.
CCCn1cnnc1CNC(=O)[C@H]1O[C@@H](n2ccc(=O)[nH]c2=O)[C@H](O)[C@@H]1O was read as MPTP block -0.5.
For COc1ccc(C(=O)Nc2ccccc2-c2nnn(CC(N)=O)n2)cc1 the results were MPTP block 0.4.
`COCC(=O)N[C@H]1CC[C@@H](CC(=O)NCc2ccccc2OC)O[C@@H]1CO` gave MPTP block 2.4.
O=C(COc1ccccc1-c1ccccc1)N/N=C/c1ccncc1 was read as TIM10 inh 14.2, tim23-1 inh 52.7*, Mdm2-MdmX inh 4.8, MPTP block -0.1, tim10-1 inh 16.1 and tim23-1 confirm 44.5*.
O=C(/C=C/[C@H]1O[C@@H](n2ccc(=O)[nH]c2=O)[C@H](O)[C@@H]1O)NCCc1c[nH]c2ccccc12 was read as MPTP block -0.3.
Screening Cn1cccc1-c1nc2ccc(NC(=O)c3cccs3)cc2[nH]1 returned TIM10 inh 24.4, tim23-1 inh 56.5*, Mdm2-MdmX inh -12.7, MPTP block 5.9, tim10-1 inh 0.7 and tim23-1 confirm 48.2*.
Cc1nn(CC(=O)NC2CCCCC2)c(C)c1[N+](=O)[O-] was read as MPTP block 1.2.
